What was measured:
Conditions in all cases: Compound Concentration (nM):1000
PRKG1 = test system: PRKG1
PRKG2 = test system: PRKG2
PRKR = test system: T1, PRKR
T1 construct: gene EIF2AK2

PRKX = test system: PRKX
PRP4 = test system: T2, PRP4
T2 construct: gene PRPF4B

PYK2 = test system: T3, PYK2
T3 construct: gene PTK2B

QSK = test system: T4, QSK
T4 construct: gene KIAA0999

RAF1 = test system: RAF1
RET(M918T) = test system: RET(M918T)
RET(V804L) = test system: RET(V804L)
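Note: KINOMEscan scanMAX binding as percent activity remaining versus control; lower means stronger binding.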

Structure (SMILES) | Percent Control (PRKG1) [%] | Percent Control (PRKG2) [%] | Percent Control (PRKR) [%] | Percent Control (PRKX) [%] | Percent Control (PRP4) [%] | Percent Control (PYK2) [%] | Percent Control (QSK) [%] | Percent Control (RAF1) [%] | Percent Control (RET(M918T)) [%] | Percent Control (RET(V804L)) [%]
COc1ccc2c(-c3ccnc(Nc4cccc(OC(F)(F)F)c4)n3)cnn2n1 [GW810372X] | 82 | 97 | 75 | 100 | 100 | 96 | 95 | 100 | 100 | 100
C[C@@H](Oc1cc(-n2cnc3ccc(OC4CCN(C)CC4)cc32)sc1C(N)=O)c1ccccc1Cl [GSK579289A] | 100 | 65 | 80 | 74 | 100 | 86 | 85 | 100 | 99 | 100
COc1cc2ncnc(Nc3ccc4c(cnn4Cc4ccccc4)c3)c2cc1OC.Cl [GW282449A] | 93 | 100 | 89 | 100 | 100 | 100 | 100 | 100 | 90 | 100
CN1CCN(C(=O)c2ccc(NC(=O)Nc3ccc(N(C)c4ccnc(Nc5ccc(CS(C)(=O)=O)cc5)n4)cc3)cc2)CC1.Cl [GW830263A] | 100 | 100 | 100 | 100 | 88 | 20 | 86 | 90 | 0.2 | 5.5
COc1cc(N2CCN(C(C)C)CC2)ccc1Nc1nc(Nc2ccc(F)cc2C(=O)NC[C@@H](O)CO)c2cc[nH]c2n1 [GSK1392956A] | 100 | 100 | 80 | 80 | 100 | 2.4 | 100 | 100 | 93 | 86
COc1ccc2cc(-c3c(-c4ccncc4)nc(-c4ccc(S(C)(=O)=O)cc4C)n3C)ccc2c1 [SB-633825] | 100 | 83 | 100 | 95 | 68 | 57 | 79 | 74 | 72 | 94
COc1ccc2[nH]c3c4[nH]c5ccc(OC)cc5c4c4c(c3c2c1)C(=O)NC4=O [GW296115X] | 74 | 0.9 | 100 | 23 | 97 | 68 | 56 | 100 | 21 | 4.2
COc1cc(/C=N/Nc2ncnc3[nH]ncc23)ccc1O [GW578748X] | 100 | 22 | 41 | 100 | 100 | 100 | 90 | 100 | 4.6 | 76
Cl.c1ccc(Cc2nc3ccc(Nc4ncnc5ccccc45)cc3[nH]2)cc1 [GR269666A] | 100 | 100 | 84 | 100 | 100 | 100 | 100 | 100 | 100 | 100
CN(C)CCNC(=O)Nc1ccc(N(C)c2ccnc(Nc3ccc(CS(C)(=O)=O)cc3)n2)cc1.Cl [GW830900A] | 100 | 95 | 100 | 90 | 100 | 57 | 87 | 100 | 79 | 88
COc1cc2ncn(-c3cc(O[C@H](C)c4ccccc4Cl)c(C(N)=O)s3)c2cc1OC [GSK237701A] | 100 | 92 | 82 | 97 | 61 | 62 | 97 | 73 | 51 | 56
CCS(=O)(=O)c1ccc(OC)c(Nc2ncc(-c3cccc(F)c3)o2)c1 [GW621970X] | 100 | 100 | 76 | 100 | 100 | 100 | 99 | 100 | 52 | 84
COc1ccc(COc2ccc(Cc3cnc(N)nc3N)cc2OC)cc1 [GW632580X] | 100 | 86 | 100 | 100 | 88 | 84 | 100 | 100 | 93 | 88
NS(=O)(=O)c1ccc(N/N=C2\C(=O)Nc3ccc(C(=O)NCc4ccncc4)cc32)cc1 [GW300657X] | 100 | 94 | 65 | 94 | 81 | 58 | 100 | 100 | 80 | 74
CCc1ccc(Oc2nccc(-c3c(-c4ccc(F)cc4)ncn3C3CCNCC3)n2)cc1 [SB-242719] | 100 | 92 | 100 | 86 | 100 | 97 | 85 | 100 | 93 | 88
CC(C)COC(=O)c1ccc2c(c1)/C(=C/Nc1ccc(S(N)(=O)=O)cc1)C(=O)N2 [GW416981X] | 100 | 54 | 65 | 100 | 96 | 100 | 95 | 100 | 83 | 43
NS(=O)(=O)c1ccc(Nc2ncc(-c3ccccc3)o2)cc1 [GW572399X] | 96 | 100 | 55 | 100 | 100 | 100 | 100 | 100 | 100 | 100
Nc1ncnc2occ(-c3ccc(NC(=O)Nc4cc(C(F)(F)F)ccc4F)cc3)c12 [GW770249X] | 71 | 100 | 72 | 100 | 100 | 90 | 100 | 38 | 0.8 | 0.6
C/C(Nc1ccc(S(N)(=O)=O)cc1)=C1/C(=O)Nc2ccccc21 [GW335962X] | 90 | 94 | 63 | 87 | 100 | 99 | 97 | 83 | 92 | 98
O=C1Nc2ccc(C(=O)c3ccco3)cc2C1=Cc1cc(Cl)c(O)c(Cl)c1 [GW406108X] | 100 | 100 | 62 | 100 | 71 | 100 | 100 | 13 | 56 | 29

Structure (SMILES) | Percent Control (PRKG1) [%] | Percent Control (PRKG2) [%] | Percent Control (PRKR) [%] | Percent Control (PRKX) [%] | Percent Control (PRP4) [%] | Percent Control (PYK2) [%] | Percent Control (QSK) [%] | Percent Control (RAF1) [%] | Percent Control (RET(M918T)) [%] | Percent Control (RET(V804L)) [%]
NS(=O)(=O)c1ccc(N/N=C2\C(=O)Nc3ccc(-c4cnco4)cc32)cc1 [GW276655] | 68 | 57 | 54 | 100 | 100 | 79 | 100 | 100 | 59 | 60
NS(=O)(=O)c1ccc(N/N=C2\C(=O)Nc3ccc(C(=O)NCCc4c[nH]cn4)cc32)cc1 [GW300660X] | 62 | 49 | 87 | 100 | 100 | 100 | 89 | 100 | 100 | 100
CCn1c(-c2nonc2N)nc2c(C#CC(C)(C)O)nc(OCCNC)cc21.Cl [GSK949675] | 34 | 0.5 | 94 | 7.9 | 90 | 100 | 99 | 100 | 73 | 88
Cl.O=C(Nc1ccc(Oc2ccc3[nH]c(NC(=O)c4ccco4)nc3c2)cc1)Nc1cc(C(F)(F)F)ccc1F [GW683134A] | 96 | 88 | 68 | 100 | 100 | 93 | 100 | 9.5 | 0.7 | 0.4
Cc1cc(O)cc(C)c1/C=C/c1cncc(C(N)=O)c1 [GW435821X] | 100 | 100 | 94 | 100 | 100 | 100 | 86 | 58 | 100 | 100
COc1cccc(-c2c[nH]c3c(N/N=C/c4ccncc4)ncnc23)c1 [GW814408X] | 100 | 97 | 94 | 100 | 100 | 100 | 28 | 74 | 79 | 95
NS(=O)(=O)c1ccc(N/N=C2\C(=O)Nc3ccc(Cl)cc32)cc1 [GW280670X] | 85 | 100 | 86 | 100 | 100 | 100 | 100 | 100 | 100 | 100
COc1cc(C=NNc2ncnc3c2cnn3-c2ccccc2)ccc1O [GW513184X] | 100 | 100 | 76 | 100 | 100 | 100 | 100 | 100 | 18 | 90
COc1cc(C)c(N(C)C(=O)CN(C)C)cc1Nc1nc(Nc2cccc(F)c2C(N)=O)c2cc[nH]c2n1 [GSK2219385] | 92 | 82 | 100 | 95 | 100 | 81 | 100 | 100 | 100 | 100
Cl.O=S1CCN(Cc2ccc(-c3ccc4ncnc(Nc5ccc(OCc6ccccc6)c(F)c5)c4c3)o2)CC1 [GW576924A] | 100 | 100 | 86 | 100 | 100 | 100 | 100 | 100 | 100 | 100
CC1=C(C(=O)Nc2ccc3[nH]ncc3c2)C(c2ccc(Cl)c(Cl)c2)CC(=O)N1 (stereo not shown) [GSK299115A] | 45 | 67 | 79 | 25 | 74 | 79 | 92 | 100 | 74 | 75
COC(=O)Nc1nc2ccc(Oc3ccc(NC(=O)Nc4cc(C(F)(F)F)ccc4F)cc3)cc2s1.Cl [GW693917A] | 100 | 91 | 85 | 100 | 100 | 94 | 88 | 17 | 0.8 | 1
O=C(Nc1n[nH]c2nc(-c3ccc(O)cc3)c(Br)cc12)C1CC1 [SB-725317] | 100 | 97 | 59 | 100 | 100 | 100 | 100 | 46 | 100 | 100
COc1cccc(-n2ncc3c(N/N=C/c4ccncc4)ncnc32)c1 [GW784752X] | 93 | 100 | 80 | 38 | 84 | 95 | 100 | 58 | 93 | 100
CCS(=O)(=O)c1ccc(OC)c(Nc2ncc(-c3cccc(OC)c3)o2)c1 [GW580509X] | 100 | 100 | 85 | 100 | 82 | 100 | 100 | 100 | 50 | 78
CC1=C(C(=O)Nc2ccc3[nH]ncc3c2)C(c2ccc3ccccc3c2)CC(=O)N1 (stereo not shown) [GSK270822A] | 48 | 29 | 89 | 22 | 62 | 77 | 91 | 87 | 34 | 46
Cl.O=C(Nc1ccc(Oc2ccc3[nH]c(NC(=O)c4ccccc4)nc3c2)cc1)Nc1cc(C(F)(F)F)ccc1F [GW709042A] | 91 | 88 | 85 | 100 | 100 | 100 | 100 | 27 | 2.5 | 3.6
COc1ccccc1-c1cc(/C=C2\C(=O)Nc3ncc(Br)cc32)cc(Br)c1O [GW442130X] | 100 | 100 | 90 | 100 | 96 | 100 | 100 | 100 | 100 | 91
CN(C)c1cc2c(Nc3ccc4c(cnn4Cc4ccccc4)c3)ncnc2cn1 [GW282974X] | 100 | 93 | 76 | 80 | 100 | 83 | 95 | 100 | 82 | 93
Cl.O=C(O[C@H]1CN[C@H](C#Cc2cc3ncnc(Nc4ccc5c(cnn5Cc5ccccc5)c4)c3s2)C1)N1CCOCC1 [GSK200398A] | 95 | 100 | 65 | 77 | 100 | 99 | 100 | 88 | 100 | 100
